# Results: PubChem BioAssay AID1076 (NMMLSC, 2008)
# The source made the active and inactive calls.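 How the source made its calls: active means cell event count below 40, meaning activity score above 60 where score is 100 minus count; inactive means the rest.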
# Test: LNCaP cell loss by flow event count, confirmation, cytotoxicity control for prostate differentiation activator project, single point (AID 1076);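 further: counts scatter-gated live cells after medium removal discards detached dead cells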
# Conditions: flow cytometry event count, 4 d, stronger effect = lower value
Compound,cell event count (at 100 µM),"cell event count (event count, at 10 µM)"
CCn1c(=O)cc(SCC(=O)NCCCN2CCN(c3ccccc3F)CC2)c2ccccc21,6 (inactive),338
CCn1c(=S)ccc2ccc(OC)cc21,139 (inactive),118
Cc1ccc(CN2CCSc3ccc(C(=O)N4CCN(c5ncccn5)CC4)cc32)cc1,129 (inactive),266
CCN(CCNC(=O)C1CCCN(Cc2nc(-c3ccc(OC)cc3)oc2C)C1)c1ccccc1 (stereo unspecified),18 (inactive),146
CCCCCn1c(=N)n(CC(O)COc2ccccc2OC)c2ccccc21 (stereo unspecified),20 (inactive),138
Cc1cccc(OCCn2c(=O)n(C)c3ccccc32)c1,15 (inactive),136
O=C(Cc1ccc(-n2cccc2)cc1)NCc1cccs1,160 (inactive),133
CC(C)Cc1nc2oc3c(N4CCN(CCO)CC4)ncnc3c2c2c1CCCC2,3 (inactive),120
Cc1cc(C)nc(N2CCC(C(=O)Nc3ccc(Oc4ccccc4)cc3)CC2)n1,145 (inactive),398
CC(C)(C)C1CCc2onc(C(=O)Nc3cnn(Cc4ccc(F)cc4)c3)c2C1 (stereo unspecified),66 (inactive),242
CN1C(=O)c2ccc(S(=O)(=O)c3ccc(C(=O)O)cc3)cc2C1=O,195 (inactive),166
Cn1c(=O)cc(OCC(=O)NCCCN2CCN(c3ccccc3F)CC2)c2ccccc21,227 (inactive),401
COc1ccc(Cc2n[nH]c(=O)c3ccccc23)cc1OC,207 (inactive),111
COc1ccc(C(CC(=O)O)NC(=O)Cc2ccccc2)cc1 (stereo unspecified),186 (inactive),66.5
Cc1nc2ncnn2c(C)c1CCC(=O)NCCCN1CCN(c2cccc(Cl)c2)CC1,95 (inactive),148
Cc1ccccc1Cn1cnc2c(cnn2C(C)(C)C)c1=O,13 (inactive),85
COc1ccc(-c2cc(C(=O)NCc3ccc(Cl)cc3)no2)cc1OC,172 (inactive),255
CC(=O)c1cccc(NC2c3ccccc3C(=O)N2Cc2ccc3c(c2)OCO3)c1 (stereo unspecified),121 (inactive),281
Cc1noc(/C=C/c2ccco2)c1S(=O)(=O)N1CCC(C(=O)N2CCc3ccccc3C2)CC1,174 (inactive),197
COc1ccc(-c2cc(-c3ccc(F)cc3)nc(N3CCN(C)CC3)n2)cc1,3 (inactive),118
COc1cccc(-c2cc(C(=O)N3CCN(C(c4ccccc4)c4ccccc4)CC3)no2)c1,440 (inactive),402

Compound,cell event count (at 100 µM),"cell event count (event count, at 10 µM)"
Cc1oc(-c2ccccc2F)nc1CN1CCC(C(=O)NCc2ccco2)CC1,330 (inactive),278
Cc1ccccc1-c1nc(CN2CCCC(C(=O)NCCCN3CCOCC3)C2)c(C)o1 (stereo unspecified),145 (inactive),175
CCOC(=O)C1CCCN(C(=O)Cn2cccc2C(=O)c2ccccc2)C1 (stereo unspecified),201 (inactive),166
CCOC(=O)c1[nH]c(C)c(C(=O)NC2CCCCCC2)c1C,63 (inactive),112
CCOC(=O)c1cc2c(=O)n3ccccc3nc2n(CCCOC)c1=NC(=O)c1cccnc1,223 (inactive),144
CCOC(=O)N1CCN(C(=O)CN(c2cccc(C(F)(F)F)c2)S(=O)(=O)c2ccccc2)CC1,137 (inactive),395
Cc1oc(-c2ccccc2F)nc1CN1CCC(C(=O)NC2CC2)CC1,363 (inactive),496
Cc1noc(C)c1S(=O)(=O)N1CCC(C(=O)NCCN2CCC(C)CC2)CC1,300 (inactive),188
O=C(NCc1ccc(Cl)cc1)c1noc2c1CCCC2,311 (inactive),380
Cc1ccccc1-c1nc(CN2CCCC(C(=O)NCc3cccnc3)C2)c(C)o1 (stereo unspecified),124 (inactive),135
COc1ccc(OC)c(N=Cc2c(O)[nH]c3ccccc23)c1,207 (inactive),112
c1cncc(-c2nc3ccccc3o2)c1,49 (inactive),89.5
CCOC(=O)N1CCN(C(=O)C2CCN(Cc3nc(-c4ccccc4C)oc3C)CC2)CC1,111 (inactive),244
COc1ccc(Cl)c(N2CCN(CCCNC(=O)Nc3ccc(C)cc3)CC2)c1,19 (inactive),128
Cc1ccccc1-c1nc(CN2CCC(C(=O)NCc3cccnc3)CC2)c(C)o1,268 (inactive),208
Cc1oc(-c2cccc(Cl)c2)nc1CN1CCC(C(=O)NCC2CCCO2)CC1 (stereo unspecified),174 (inactive),165
O=C(Cn1cnc2ccccc2c1=O)NCCC(=O)N1CCN(c2ccccc2)CC1,158 (inactive),190
O=C(CCn1c(=O)oc2ccccc21)NCCCN1CCN(c2ccc(F)cc2)CC1,213 (inactive),127
CCOc1cccc(-c2nnc3n2N=C(c2cc(OC)ccc2OC)CS3)c1,3 (inactive),136
CCN1CCCC1CNC(=O)c1cc2c(-c3cccc(OC)c3)nn(C)c2s1 (stereo unspecified),25 (inactive),81.5
Cc1oc(-c2ccccc2F)nc1CN1CCC(C(=O)NCc2cccs2)CC1,107 (inactive),214

Compound,cell event count (at 100 µM),"cell event count (event count, at 10 µM)"
COc1ccc(N2CCN(c3oc(COc4ccccc4Cl)nc3C#N)CC2)cc1,214 (inactive),172
Cc1ccc(C2=Nc3ccccc3NC(C)(c3ccc(C)o3)C2)o1 (stereo unspecified),324 (inactive),120
Cc1ccc(-n2c(SCC(=O)Nc3nccs3)nc3c(c2=O)SCC3)cc1,83 (inactive),282
O=C(CCCCCn1c(=O)[nH]c2ccccc2c1=O)NCCCN1CCN(c2ccccc2F)CC1,18 (inactive),336
CCOC(=O)N1CCN(C(=O)Cc2ccc(-n3c(=O)[nH]c4ccccc4c3=O)cc2)CC1,302 (inactive),265
Cc1ccc(Cn2c(C(=O)NCCCN3CCOCC3)cc3sccc32)cc1,279 (inactive),379
CCC(C)NC(=O)c1cn(C)c(=O)c2cc(OC)c(OC)cc12 (stereo unspecified),386 (inactive),302
CCc1ccc(-c2nc(CN3CCC(C(=O)NCc4ccccc4OC)CC3)c(C)o2)cc1,49 (inactive),190
CCCCn1c2c(c3ccccc31)CCc1nonc1-2,134 (inactive),128
Cc1cc(N2CCN(C)CC2)nc2ccc(NC(=O)c3ccc(Br)o3)cc12,4 (inactive),96.5
CC(C)n1c(=S)[nH]c2c1c(=O)[nH]c(=O)n2C,221 (inactive),146
COC(=O)c1cc(-c2ccccc2)sc1NC(=O)c1cc(C)on1,10 (active),42.5
COc1ccc(-c2cc(C(F)(F)F)nc(N3CCN(c4ccc(F)cc4)CC3)n2)cc1OC,184 (inactive),96
Oc1c(CN2CCCCC2)cc(COCc2ccccc2)c2cccnc12,35 (inactive),92
CCCS(=O)(=O)N1CCCC(C(=O)NCCCN2CCN(c3ccccc3F)CC2)C1 (stereo unspecified),110 (inactive),168
COc1ccc(-c2noc(-c3cc(Cl)ccc3Cl)n2)cc1OC,77 (inactive),110
Cc1ccc(OCC(O)Cn2c(=N)n(CCN3CCCCC3)c3ccccc32)cc1 (stereo unspecified),13 (inactive),96
CCOC(=O)N1CCC(=C2c3ccc(Cl)cc3CCc3cccnc32)CC1,7 (inactive),192
CCN(CC)CCNC(=O)c1cc2c(-c3ccc(Cl)cc3)nn(C)c2s1,25 (active),25
Cc1onc(-c2ccccc2Cl)c1C(=O)N(C)C1CCCCC1,25 (inactive),188
COc1ccc(Cc2noc(-c3ccc(C)cc3)n2)cc1,70 (inactive),152

Compound,cell event count (at 100 µM),"cell event count (event count, at 10 µM)"
COC(=O)C1=C(C)N=c2s/c(=C/c3cccs3)c(=O)n2C1c1cccs1 (stereo unspecified),125 (inactive),320
CCN(CC)CCCNC(=O)c1cc(-c2cccc(Cl)c2)on1,170 (inactive),376
COc1ccc(-c2cc(C(F)(F)F)nc(N3CCN(C)CC3)n2)cc1,4 (inactive),102
CCCS(=O)(=O)N1CCCC(C(=O)NCCCN2CCN(c3cccc(Cl)c3)CC2)C1 (stereo unspecified),53 (inactive),114
Nc1ccc(-n2ccnc2)cc1,173 (inactive),126
COCCn1cc(C(=O)N2CCCC(C)C2)c2c3ccccc3n(C)c2c1=O (stereo unspecified),180 (inactive),176
Cc1oc(-c2ccc(Cl)cc2)nc1CN1CCCC(C(=O)N2CCN(C(=O)c3ccco3)CC2)C1 (stereo unspecified),19 (inactive),120
COc1ccc(N2CCN(CCCNC(=O)CC3Oc4ccc(C)cc4NC3=O)CC2)cc1 (stereo unspecified),290 (inactive),140
O=C(CCNC(=O)Cn1ccc2ccccc2c1=O)NCCCN1CCN(c2ccccc2F)CC1,112 (inactive),126
O=C(NCCCN1CCN(c2ccccc2F)CC1)C1CCN(S(=O)(=O)N2CCOCC2)CC1,156 (inactive),108
O=C(Nc1nc(-c2ccccc2)cs1)C1CCCCN1S(=O)(=O)c1ccccc1 (stereo unspecified),234 (inactive),210
Cc1oc(-c2ccc(Cl)cc2)nc1CN1CCC(C(=O)NCCCN2CCOCC2)CC1,12 (inactive),119
CCOC(=O)N1CCN(C(=O)C2CCCN(Cc3nc(-c4ccc(Cl)cc4)oc3C)C2)CC1 (stereo unspecified),10 (inactive),126
Cn1nc(-c2ccc(Cl)cc2)c2cc(C(=O)NCCCN3CCCC3)sc21,19 (inactive),104
COc1ccc(N2CCN(CCCNC(=O)CCCn3c(=O)[nH]c4ccsc4c3=O)CC2)cc1,13 (active),25.5
COc1ccc(Cl)cc1N1CCN(CCNC(=O)Nc2ccccc2C)CC1,6 (inactive),506
Cc1oc(-c2ccc(Cl)cc2)nc1CN1CCCC(C(=O)NCCCN2CCCC2=O)C1 (stereo unspecified),43 (inactive),258
COc1ccc(C)cc1NC(=O)CCC(=O)Nc1ccc2nc(N3CCN(C)CC3)cc(C)c2c1,19 (inactive),369
CCc1ncc(C(O)c2cccc(OC)c2OC)n1C (stereo unspecified),285 (inactive),172
COc1cc2nc(N3CCN(C(=O)C4COc5ccccc5O4)CC3)nc(N)c2cc1OC (stereo unspecified),5 (inactive),124
